Data on 5 compounds can be found in PubChem BioAssay.

Experiment [1] addresses Albumin (Bos taurus) (UniProt P02769). Description: compounds binding labelled BSA control protein – biochemical, small-molecule microarray, Alexa647 label, 635/667 nm fluorescence, artefact control for SMM control protein annotation, profiling panel (AID 1118).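 Note: score merges 667 nm emission intensity and signal-to-noise per printed compound spot.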 Particulars: BSA-A647 binding, fluorescence 635 nm, higher = more signal.
Experiment [2] can be described thus: probe aXIP binding to arrayed compounds – biochemical, NeuroSMM set, 635/667 nm fluorescence, primary screen (AID 1119).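 Note: probe is the protein aXip251-270 applied at 1 µg/mL to compound-printed slides; binding of probe to printed compounds measured as 667 nm fluorescence plus signal to noise.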 Conditions: small-molecule microarray, higher = more signal, called active from +8 up or from −8 down.
A short description of experiment [3]: probe aNOTCH3 binding on compound microarray – biochemical, small-molecule microarray, 635/667 nm fluorescence, primary screen (AID 1120).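 Note: probe is a biotin-tagged antibody raised against NOTCH3 rather than NOTCH3 protein; score merges spot fluorescence near 667 nm with spot signal to noise.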 Particulars: higher = more signal.
Experiment [4] can be described thus: probe aNOTCH2 binding on compound microarray – biochemical, small-molecule microarray, 635/667 nm fluorescence, primary screen (AID 1121).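 Note: score merges feature fluorescence read at 667 nm with its signal to noise.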 Conditions: higher = more signal.
Experiment [5] deals with Carbonic anhydrase 2 (Homo sapiens) (UniProt P00918). Briefly: compounds binding carbonic anhydrase 2 – biochemical, small-molecule microarray, Alexa647-labelled CAII, profiling panel (AID 1122). Conditions: CAII-A647 binding fluorescence, higher = more signal.
Experiment [6] in a line: COS7 lysate on small-molecule microarray, probe aHis, 635 nm (AID 1123).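 Note: z-score combines 667nm fluorescence intensity with signal-to-noise per printed compound spot.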 Particulars: COS7 cell lysate, fluorescence, higher = more signal.
Experiment [7] in a line: probe aLAP1 signal on lysate-treated microarray – cell lysate, small-molecule microarray, COS7 lysate, primary screen (AID 1124).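 Note: lysate comes from COS7 cells expressing LAP1 and is applied at 0.3 µg/mL; score merges spot fluorescence near 667 nm with signal-to-noise over triplicate slides.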 Conditions: probe aLAP1, fluorescence, higher = more signal.
The test system of experiment [8] is Sam68 (KHDRBS1). Briefly: compounds binding KHDRBS1 protein – biochemical, small-molecule microarray, 635 nm fluorescence, primary screen (AID 1125).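 Note: score merges 667 nm channel intensity with signal to noise over triplicate slides.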 Conditions: higher = more signal.
The test system of experiment [9] is Chordin-like protein 2 (CHRDL2). Description: compounds binding chordin-like 2 – biochemical, small-molecule microarray, 635 nm fluorescence, primary screen (AID 1126).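 Note: printed compound slides probed with Chrdl2 protein at 4 µg/mL for 1 h at 4 C; score merges 667 nm emission intensity with signal to noise over three replicate slides.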 Conditions: fluorescence 635 nm, higher = more signal.
Experiment [10] deals with Concanavalin-A (Canavalia ensiformis) (UniProt P02866). Briefly: compounds binding concanavalin A lectin – biochemical, small-molecule microarray, Alexa647 label, 635 nm, artefact control for SMM control protein annotation, primary screen (AID 1127).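 Note: z combines 667 nm emission intensity with signal-to-noise across three replicate slides.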 Conditions: ConA-A647 binding fluorescence, higher = more signal.
The nature of experiment [11]: compounds binding Alexa647 anti-His antibody – biochemical, small-molecule microarray, 635 nm fluorescence, artefact control for SMM control protein annotation, primary screen (AID 1128).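 Note: score merges feature fluorescence with signal-to-noise for each printed compound spot.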 Particulars: higher = more signal.
For experiment [12], the system named is Human papillomavirus type 1a E7 protein (residues 1-88). Briefly: HPV1a E7 small-molecule binders, primary screen, biochemical, small-molecule microarray, residues 1-88, 635 nm (AID 1129). Particulars: small-molecule microarray binding, fluorescence 635 nm; higher = more signal.
For experiment [13], the target named is Focal adhesion kinase 1 (Homo sapiens) (UniProt Q05397). Briefly: PTK2 protein binding on printed compound slides – biochemical, small-molecule microarray, 635/667 nm fluorescence, BSA, DTT, primary screen (AID 1130).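 Note: composite of spot emission at 667 nm and signal to noise over triplicate slides.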 Particulars: 635 nm fluorescence, higher = more signal.
Experiment [14] deals with Fibrinogen (Alexa647-labelled). Description: Alexa647-fibrinogen binding to printed small molecules – biochemical, small-molecule microarray, 635/667 nm fluorescence, artefact control for SMM control-protein annotation, profiling panel (AID 1131).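 Note: z-score merges 667 nm fluorescence with per-spot signal-to-noise over triplicate slides.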 Conditions: fibrinogen-A647 binding fluorescence, higher = more signal.
The target in experiment [15] is Follistatin (Homo sapiens) (UniProt P19883). Description: FST protein binding to printed compounds – biochemical, small-molecule microarray, 635/667 nm fluorescence, primary screen (AID 1132). Particulars: 635 nm fluorescence, higher = more signal.
In experiment [16] the target is Fibroblast growth factor 2 (Homo sapiens) (UniProt P09038). Description: basic fibroblast growth factor binding to printed compounds – biochemical, small-molecule microarray, 635/667 nm fluorescence, primary screen (AID 1133). Particulars: FGF2, fluorescence 635/667, higher = more signal.
A short description of experiment [17]: JC-1 mitochondrial potential readout, lung cancer cells – cell-based, A549, JC-1 fluorescence, basal, 24 h, 100 nL, profiling panel (AID 1138).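 Note: A549 lung adenocarcinoma cells under basal conditions with no added stimulus; test concentration not given here.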 Particulars: higher = more signal.
The subject of experiment [18] is Lefty1. Briefly: Lefty1 protein binding to printed compounds – biochemical, small-molecule microarray, 635/667 nm fluorescence, primary screen (AID 1139). Conditions: fluorescence 635/667, higher = more signal.
Experiment [19] has as its system wheat germ agglutinin (Triticum aestivum), Alexa647-labelled. Description: Alexa647-WGA lectin binding to printed small molecules – biochemical, small-molecule microarray, 635/667 nm fluorescence, artefact control for SMM control-protein annotation, profiling panel (AID 1140).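 Note: score merges 667 nm feature emission with signal to noise over triplicate slides.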 Particulars: WGA-A647 binding, 635 nm fluorescence, higher = more signal.
The target of experiment [20] is Luciferin 4-monooxygenase (Photinus pyralis) (UniProt P08659). Briefly: inhibition of purified Photinus pyralis luciferase – biochemical, luminescence, purified enzyme, 2006 set, primary screen (AID 1141).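 Note: cell-free assay with purified firefly luciferase at 100 ng per well in PBS; test concentration not given here.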 Particulars: purified firefly luciferase, SteadyGlo luminescence, 30 min; higher = more signal, called active from +8 up or from −8 down.

Calls of active or inactive are those of the source.

Luciferin 4-monooxygenase (Photinus pyralis), sequence (P08659 whole entry, looked up): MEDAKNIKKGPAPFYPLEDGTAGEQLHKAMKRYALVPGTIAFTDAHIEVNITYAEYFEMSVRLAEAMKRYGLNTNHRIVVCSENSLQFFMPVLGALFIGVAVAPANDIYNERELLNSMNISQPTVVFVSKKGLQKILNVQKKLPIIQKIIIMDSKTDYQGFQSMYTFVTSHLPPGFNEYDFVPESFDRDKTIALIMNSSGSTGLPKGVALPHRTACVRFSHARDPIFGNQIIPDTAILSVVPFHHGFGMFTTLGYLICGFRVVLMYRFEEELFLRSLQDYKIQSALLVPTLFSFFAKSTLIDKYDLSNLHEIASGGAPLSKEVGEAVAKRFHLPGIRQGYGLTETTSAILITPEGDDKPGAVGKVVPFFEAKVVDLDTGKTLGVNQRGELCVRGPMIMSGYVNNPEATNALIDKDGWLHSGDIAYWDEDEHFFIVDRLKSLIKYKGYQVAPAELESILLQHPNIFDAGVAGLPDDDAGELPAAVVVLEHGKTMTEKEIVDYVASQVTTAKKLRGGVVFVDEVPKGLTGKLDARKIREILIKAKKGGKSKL
Concanavalin-A (Canavalia ensiformis), sequence (P02866 whole entry, looked up): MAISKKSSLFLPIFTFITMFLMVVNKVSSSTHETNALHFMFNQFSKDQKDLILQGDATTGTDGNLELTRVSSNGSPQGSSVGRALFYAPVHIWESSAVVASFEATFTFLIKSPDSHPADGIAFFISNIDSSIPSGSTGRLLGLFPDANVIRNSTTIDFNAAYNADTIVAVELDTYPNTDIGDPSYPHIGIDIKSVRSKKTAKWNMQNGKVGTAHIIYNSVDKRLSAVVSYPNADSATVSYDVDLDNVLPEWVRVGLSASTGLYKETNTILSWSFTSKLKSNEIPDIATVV
Fibroblast growth factor 2 (Homo sapiens), sequence (P09038 whole entry, looked up): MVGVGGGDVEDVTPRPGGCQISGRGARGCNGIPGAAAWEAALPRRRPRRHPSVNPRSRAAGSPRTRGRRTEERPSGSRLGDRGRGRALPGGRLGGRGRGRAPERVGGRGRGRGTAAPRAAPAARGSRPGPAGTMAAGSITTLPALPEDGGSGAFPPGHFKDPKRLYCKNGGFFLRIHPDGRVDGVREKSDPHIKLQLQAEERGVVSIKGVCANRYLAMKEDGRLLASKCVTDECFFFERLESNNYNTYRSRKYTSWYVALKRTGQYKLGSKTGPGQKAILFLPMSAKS
Focal adhesion kinase 1 (Homo sapiens), sequence (Q05397 whole entry, looked up): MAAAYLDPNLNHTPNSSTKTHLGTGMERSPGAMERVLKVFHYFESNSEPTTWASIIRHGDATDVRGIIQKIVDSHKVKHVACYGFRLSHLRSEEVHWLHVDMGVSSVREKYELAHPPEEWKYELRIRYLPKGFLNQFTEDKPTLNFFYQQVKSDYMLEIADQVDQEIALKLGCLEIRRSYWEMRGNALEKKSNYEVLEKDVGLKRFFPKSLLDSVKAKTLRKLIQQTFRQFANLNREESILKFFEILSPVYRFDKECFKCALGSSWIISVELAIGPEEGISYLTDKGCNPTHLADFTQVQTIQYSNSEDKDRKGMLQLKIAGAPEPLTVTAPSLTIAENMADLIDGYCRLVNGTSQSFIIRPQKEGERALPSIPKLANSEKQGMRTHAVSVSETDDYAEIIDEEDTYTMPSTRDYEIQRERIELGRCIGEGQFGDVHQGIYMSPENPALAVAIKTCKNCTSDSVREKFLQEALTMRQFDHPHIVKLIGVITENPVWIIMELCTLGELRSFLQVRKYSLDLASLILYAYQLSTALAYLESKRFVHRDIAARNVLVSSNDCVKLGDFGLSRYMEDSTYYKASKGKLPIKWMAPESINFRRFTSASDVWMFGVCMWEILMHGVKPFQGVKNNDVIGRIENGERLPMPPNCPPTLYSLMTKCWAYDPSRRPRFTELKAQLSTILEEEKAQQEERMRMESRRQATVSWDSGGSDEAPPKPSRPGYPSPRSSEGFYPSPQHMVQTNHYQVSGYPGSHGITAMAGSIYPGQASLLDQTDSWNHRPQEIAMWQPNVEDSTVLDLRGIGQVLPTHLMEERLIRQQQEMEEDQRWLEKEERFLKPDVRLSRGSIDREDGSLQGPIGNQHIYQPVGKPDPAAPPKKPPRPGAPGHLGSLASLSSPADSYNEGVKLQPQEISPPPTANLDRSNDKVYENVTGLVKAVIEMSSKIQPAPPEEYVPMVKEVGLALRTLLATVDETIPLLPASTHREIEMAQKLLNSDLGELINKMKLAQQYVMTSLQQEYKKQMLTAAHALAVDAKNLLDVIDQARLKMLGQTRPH
Follistatin (Homo sapiens), sequence (P19883 whole entry, looked up): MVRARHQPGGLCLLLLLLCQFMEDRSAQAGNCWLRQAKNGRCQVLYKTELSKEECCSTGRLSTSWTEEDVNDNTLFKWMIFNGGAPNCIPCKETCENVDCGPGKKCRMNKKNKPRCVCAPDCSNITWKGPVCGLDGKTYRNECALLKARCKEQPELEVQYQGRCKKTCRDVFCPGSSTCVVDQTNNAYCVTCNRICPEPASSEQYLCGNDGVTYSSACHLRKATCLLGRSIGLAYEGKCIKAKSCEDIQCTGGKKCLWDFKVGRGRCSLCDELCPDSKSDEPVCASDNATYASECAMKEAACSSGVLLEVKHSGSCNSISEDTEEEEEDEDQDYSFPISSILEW
Albumin (Bos taurus), sequence (P02769 whole entry, looked up): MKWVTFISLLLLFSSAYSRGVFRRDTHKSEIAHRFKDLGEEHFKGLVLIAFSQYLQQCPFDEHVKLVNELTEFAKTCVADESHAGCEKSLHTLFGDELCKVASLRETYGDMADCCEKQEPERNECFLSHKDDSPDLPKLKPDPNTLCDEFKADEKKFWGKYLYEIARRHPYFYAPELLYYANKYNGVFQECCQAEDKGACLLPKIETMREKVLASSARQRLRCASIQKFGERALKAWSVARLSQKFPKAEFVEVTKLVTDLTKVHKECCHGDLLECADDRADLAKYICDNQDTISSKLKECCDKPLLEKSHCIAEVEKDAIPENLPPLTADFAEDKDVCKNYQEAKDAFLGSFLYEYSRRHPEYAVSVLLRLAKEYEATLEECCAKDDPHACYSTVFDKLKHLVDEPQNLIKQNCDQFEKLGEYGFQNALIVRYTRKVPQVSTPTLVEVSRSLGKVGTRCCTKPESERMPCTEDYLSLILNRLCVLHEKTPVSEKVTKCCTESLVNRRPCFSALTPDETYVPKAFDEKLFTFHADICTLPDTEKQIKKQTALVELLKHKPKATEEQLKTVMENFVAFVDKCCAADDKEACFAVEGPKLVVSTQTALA

As for `C=C(C(=O)CC[C@H](OC(=O)c1ccccc1-c1ccccc1C(=O)O)c1ccc(OCCO)cc1)C(C)C`, the composite z-score was 0.816 in experiment [1]; 0.0282 in [3]; -0.106 in experiment [4]; 0.59 in experiment [5]; 1.61 in experiment [6]; -0.284 in [7]. Moreover, the composite z-score in experiment [8] is 0.884; in [9], -0.0766; in experiment [10], 0.708; in experiment [11], 0.547; in experiment [12] it was 1.16; in experiment [13] it was 0.124. Besides, the composite z-score was determined as 0.981 in experiment [14]; 0.901 in [15]; 0.726 in experiment [16]; 0.64 in experiment [18]; 0.189 in [19]. For the same compound, in experiment [2], the composite Z-score is -0.691 (inactive). The z-score is -0.45 in experiment [17] and -1.35 (inactive) in experiment [20].
For the compound `CCCN1C(=O)[C@@]2(c3ccc([N+](=O)[O-])cc3)CC(=O)N(C3CCCCC3)[C@@H]2c2ccc(CO)cc21`, the composite z-score in experiment [1] is -0.328; in experiment [3], -0.15; in [4], -0.112; in [5], -0.139; in [6] it was 0.361; in experiment [7], -0.435. For the same compound, the composite z-score in [8] was 0.268; in experiment [9] it was 0.649; in experiment [10] it was 0.31; in [11], 0.993; in experiment [12], -0.281; in experiment [13], 0.584. Also, the composite z-score in [14] was -0.138; in [15], 1.2; in experiment [16], 1.08; in [18], 0.466; in [19], 0.198. For the same compound, the composite Z-score in [2] was 2.02 (inactive). The results for the z-score in experiment [17] and in [20] were -0.755 and 0.289 (inactive), respectively.
In the case of `COc1ccc(C(O)C2C=CC3C(=O)N(c4ccccc4)C(=O)C3N2Nc2ccccc2F)c2ccccc12` (stereo not given), the composite z-score in experiment [1] amounted to 0.968; in experiment [3], 0.785; in experiment [4], 0.579; in experiment [5], 0.762; in experiment [6], 2.23; in experiment [7] it was 1.34. Besides, the composite z-score in experiment [8] is 1.3; in experiment [9] it was -0.316; in [10] it was 1.21; in experiment [11] it was 1.95; in experiment [12], 1.23; in experiment [13] it was 1.03. Also, the composite z-score in [14] is 0.995; in experiment [15], 1.33; in [16], 0.716; in experiment [18], -0.111; in experiment [19] it was 1.29. Moreover, the composite Z-score in experiment [2] is 0.882 (inactive). Further, the z-score is -0.646 in experiment [17] and -1.77 (inactive) in experiment [20].
As to `CO[C@H]1O[C@H](CO)[C@@H](OC(=O)Nc2ccccc2)[C@@H]2OC(=O)[C@@H](Cc3ccccc3)C/C=C/C[C@H](Cc3ccccc3)C(=O)O[C@@H]12`, the composite z-score was 0.0558 in [1]; 0.106 in experiment [3]; -0.0486 in experiment [4]; 0.315 in experiment [5]; 0.923 in experiment [6]; 0.79 in experiment [7]. For the same compound, the composite z-score in [8] is 0.296; in experiment [9], -0.0529; in [10] it was -0.216; in experiment [11], 2.4; in experiment [12], 0.426; in experiment [13], 0.348. Further, the composite z-score is 0.0766 in experiment [14]; 0.661 in [15]; 0.0861 in [16]; 0.449 in [18]; 0.95 in experiment [19]. In addition, in experiment [2], the composite Z-score is 0.547 (inactive). Moreover, the values for the z-score in experiment [17] and in experiment [20] were -0.282 and -0.283 (inactive), respectively.
On to `CC(C)[Si]1(C(C)C)OCc2cc(-c3ccc(-c4ccc(Cl)c(Cl)c4)o3)nc(-c3ccc(Oc4ccccc4)cc3)c21`, for which the composite z-score in experiment [1] was -0.753; in experiment [3], -0.292; in [4] it was -0.197; in experiment [5], -0.554; in [6] it was -0.558; in [7], -0.397. Moreover, the composite z-score in experiment [8] was -1.08; in experiment [9], -1.24; in experiment [10], -1.08; in experiment [11] it was -0.768; in experiment [12] it was -1.88; in experiment [13], -0.0554. Also, the composite z-score in experiment [14] is -1.02; in [15], -1.21; in [16] it was -1.57; in experiment [18], -1.34; in experiment [19], -0.0312. Further, in [2], the composite Z-score is -1.23 (inactive). For the same compound, the z-score in experiment [17] was 0.229; in experiment [20], 0.586 (inactive).
